# Shown are actives, neighbours in structure and some others; about 5.5% of the full set was active somewhere.
# Gal4-VP16 FLuc = counter-screen for ROR gamma inhibitors: Gal4-VP16 reporter. 3.5% of 310,000 active. AID 2546. Potency, µM (doses to about 53.6 µM), without a hit: top-dose activity, negative = inhibition, most hits filed as inhibitors. Drosophila S2 Gal4-VP16 UAS-luciferase, luminescence, 20 h;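 note: Gal4-VP16 expression switched on by copper sulfate through the metallothionein promoter; % is set by controls: 0 for no effect and ±100 for the full control effect; nearly all actives have a fitted effect of over 50% in size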
# a7 integrin act = activates integrin-mediated alleviation for muscular dystrophy; alpha7betagal myoblasts, beta-gal FDG fluorescence, 48 h; Potency, µM (series often up to 38.3 µM), inactives show top-dose activation, hits mostly activators; 0.064% of 350,000 active;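 note: 100% = response of the positive control SU9516; nearly all actives have a fitted effect of over 60% in size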
#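 Alpha7betagal+/- myoblasts (passage 13) were plated 16-24 hr, then exposed to compounds (1:260 dilution of DMSO stock) for 48 hours at 37C. After MPER lysis, β-galactosidase reporter activity was read as FDG fluorescence (ex 480/em 540) after 30 minutes.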
# uPA surface inh = cell surface uPA generation inhibition; cell surface uPA generation assay, qHTS; Potency, µM (highest dose often 38.3 µM), without a hit: at the top dose activity change, negative = inhibition, most hits filed as inhibitors; 0.31% of 330,000 active; active = well fitted inhibition curve with a large enough effect; inconclusive = small, poorly fitted or top-dose-only effect; inactive = no such curve, though single readings can be large or run the other way; tested in mouse RAW 264.7 cells; note: % is set by controls: 0 for no effect and ±100 for the full control effect; nearly all actives have a fitted effect of over 55% in size
# BCR signal inh = chronic active BCR signaling inhibition. AID 493014. 0.05% of 340,000 active. Potency, µM (highest dose often 46.1 µM), for the others: at the top dose activity change, negative = inhibition, most hits filed as inhibitors. ABC-DLBCL IkBa-CBG/CBR reporter, luminescence ratio, 4 h; active = well fitted inhibition curve with a large enough effect in the signal ratio, with a control signal flat, not every such curve was filed as active; inconclusive = small, poorly fitted or top-dose-only effect, or effect the other way, or a change in a side signal; the % refers to the signal ratio;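 note: plate controls were basal doxycycline-induced cells for no effect and cells given 10 µM MG132 for full effect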
#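 Cell line TMD8 (human ABC DLBCL), stably expressing tet-inducible CBG68-IkBa fusion and CBR; IMDM/0.5% FBS; cpd up to 46 uM; dox induction, 4 h, 37C/5% CO2; dual luminescence; green/red ratio; MG132 control.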
# RORgamma inh = ROR gamma (mouse) transcription inhibition; Drosophila S2 Gal4-RORgamma UAS-luciferase reporter, 20 h; Potency, µM (doses to about 53.6 µM), without a hit: at the top dose activity change, negative = inhibition, hits mostly inhibitors; 5.4% of 310,000 active; AID 2551; note: % is set by controls: 0 for no effect and ±100 for the full control effect; nearly all actives have a fitted effect of over 60% in size
# Target sequence (P51450 whole entry, looked up, the tested form may be a part): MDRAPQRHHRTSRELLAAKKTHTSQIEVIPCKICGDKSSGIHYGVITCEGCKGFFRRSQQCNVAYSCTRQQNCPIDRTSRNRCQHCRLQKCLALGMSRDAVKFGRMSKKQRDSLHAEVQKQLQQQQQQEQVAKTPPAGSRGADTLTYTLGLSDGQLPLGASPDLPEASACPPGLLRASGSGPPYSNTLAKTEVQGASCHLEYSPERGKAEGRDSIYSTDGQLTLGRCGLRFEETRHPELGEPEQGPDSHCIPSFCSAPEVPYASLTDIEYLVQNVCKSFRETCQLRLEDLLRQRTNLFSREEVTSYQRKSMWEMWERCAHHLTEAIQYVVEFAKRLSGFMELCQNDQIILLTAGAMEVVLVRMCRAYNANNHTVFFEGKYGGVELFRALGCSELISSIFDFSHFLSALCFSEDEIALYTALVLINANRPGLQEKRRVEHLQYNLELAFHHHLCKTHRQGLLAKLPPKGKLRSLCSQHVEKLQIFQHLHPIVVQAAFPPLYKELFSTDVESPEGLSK
#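 A Gal4/UAS one-hybrid system in insect cells: metallothionein-promoter Gal4–ROR gamma fusion plus Photinus luciferase reporter. Copper sulfate 700 uM final, 20 hr ambient incubation, luminescent detection after 10 min with reagent.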
# Mito fusion yeast = inhibitors of mitochondrial division or activators of mitochondrial fusion; S. cerevisiae fusion-defective mutant growth rescue, CellTiterGlo 48 h; Potency, µM (titrated, usually from 46.1 µM), for the others: top-dose growth rescue (activation), most hits filed as activators; 0.23% of 320,000 active; note: % of control where 0% means no effect; nearly all actives have a fitted effect of over 45% in size
#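 Compounds are tested for their ability to restore growth of mitochondrial fusion-defective yeast strains at non-permissive 37C in YPEG medium over 48 hours. Viability is quantified by luciferase luminescence.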
# * marks the source's active call; other numbers are inactive results; u = inconclusive; x = not tested or not shown; [ ] = dose if it differs, or a comment. Unless noted, calls come from the whole dose curve; as a rule, active = well fitted curve in the direction sought with a large enough effect; inconclusive = small, poorly fitted or top-dose-only effect, or another doubt; inactive = no such curve, though single readings can be large; an effect the other way counts as inactive or inconclusive. Potency is the fitted concentration of half-maximal effect.
SMILES,Gal4-VP16 FLuc,a7 integrin act,uPA surface inh,BCR signal inh,RORgamma inh,Mito fusion yeast
O=C(Nc1ccc(CN2CCOCC2)cc1)c1ccc(-c2cccc(Cl)c2)o1,-14%,-11%,2%,u,19%,8%
O=C1C(=O)c2ccc(-c3ccccc3)cc2-c2ccccc21,3.5µM*,-67%,-9%,u,3.2µM*,-21%
Cn1c(N)c(N=O)c(=O)n(C)c1=S,x,5%,-5%,x,x,x
O=C(Oc1ccc(F)cc1)c1cccnc1,-2%,-25%,-9%,u,-18%,-77%
O=C(Nc1ccccc1Cl)N(Cc1nc2ccccc2c(=O)[nH]1)Cc1cccs1,u,-26%,-6%,1%,11µM*,-2%
O=C(CSc1cccc2cccnc12)OCC(=O)c1ccc(Br)cc1,-9%,-26%,-6%,-2%,-43%,1%
COc1ccc(CN(C)CC(=O)NCC(=O)Nc2c(C)cccc2C)cc1,x,-11%,7%,-3%,x,0%
O=[N+]([O-])c1cc(/C=N/Nc2nc(N3CCCCC3)nc(N3CCCCC3)n2)ccc1O,-9%,-6%,-2%,u,-9%,2%
Cc1ccc(-c2nc3c4ccccc4n(CC(=O)N4CCN(c5ccc(F)cc5)CC4)c(=O)n3n2)cc1,x,x,x,11%,x,x
C/C(=N\NC(=S)NC1CCCCC1)c1ccccc1,u,-9%,-9%,-2%,u,-1%
CCc1ccc(/C=C2\SC(=S)N(CCCC(=O)Nc3nccs3)C2=O)cc1,-12%,10%,2%,u,0.56µM*,-1%
Cc1cc(NCc2ccccn2)n2ncc(-c3ccc(Cl)cc3)c2n1,0.63µM*,u,0%,10%,0.045µM*,5%
COCCN(C(=S)Nc1cc(C)cc(C)c1)C(C)c1ccco1 (stereo not given),4%[10 µM],-20%,-24%,1%,8.9µM*,18%
C#CCOc1ccc(C(=O)N(C)c2ccccc2I)cc1,-1%,x,x,x,-1%,x
O=[N+]([O-])c1cc(/C=N/N/C(=N/c2ccccn2)c2ccccn2)ccc1O,4.5µM*,-54%,-2%,u,1.4µM*,-2%
Cc1cccc(/C=N\NC(=O)c2ccc(Cl)cc2)c1O,13µM*,15%,-14%,u,6.3µM*,-8%
CC(C)(C)C(=O)NC(=S)N1CCc2ccccc21,u,-13%,13%,-6%,5µM*,2%
O=c1[nH]cnc2c1c(-c1ccccc1)cn2-c1ccccc1,-5%,16%,-19%,u,-15%,-25%
COc1ccc2nc(N/C(N)=N/C(=S)Nc3ccccc3)nc(C)c2c1,4.5µM*,-54%,-3%,-2%,0.79µM*,-6%
CCCCC/C=C\C/C=C\C/C=C\C/C=C\CCCCCC(=O)NCC(=O)O,-14%,x,x,x,7%,x
COc1ccc(OC)c(C(C)NC(=O)C23CC4CC(CC(C4)C2)C3)c1 (stereo not given),1%,-21%,-2%,-1%,16%,2%
CC(C)(C)C(=O)c1sc2nc(-c3cccs3)cc(C(F)(F)F)c2c1N,-9%,10%,-2%,0%,10µM*,-2%
COc1ccccc1CNc1ncnc2ccc(-c3ccoc3)cc12,-2%,x,x,x,-39%,x
CCOc1ccc(C(=O)NC(=S)Nc2ccccc2N2CCCCC2)cc1[N+](=O)[O-],0.5µM*,-24%,2%,13%,u,8%
COC(=O)c1cc(OC)c(OC)cc1NC(=S)NC(=O)c1ccco1,-24%,-13%,u,-11%,8.9µM*,2%
SMILES,Gal4-VP16 FLuc,a7 integrin act,uPA surface inh,BCR signal inh,RORgamma inh,Mito fusion yeast
COCCCNC(=S)N/N=C/c1cccc(OC)c1O,1.6µM*,-35%,-1%,u,0.63µM*,-5%
Cc1ccc(S(=O)(=O)N2C[C@H]3C(=O)C[C@@H](c4ccccc4F)N(S(=O)(=O)c4ccc(C)cc4)[C@H]3C[C@H]2c2cccc3ccccc23)cc1,x,10%,x,x,x,x
Cc1ccc(C)c(NC(=O)c2ccccc2NS(=O)(=O)c2cc([N+](=O)[O-])ccc2C)c1,14µM*,-61%,u,u,u,12%
Cc1cc(C)nc(Sc2ncnc(N)c2[N+](=O)[O-])n1,8.9µM*,-69%,u,u,6.3µM*,-1%
C=CCN(CC=C)S(=O)(=O)c1ccc(NC(=S)NC(=O)/C=C/c2cccc3ccccc23)cc1,u,18%,8%,13%,2.2µM*,1%
CCOC(=O)N/N=C1/C[C@@H](O)[C@@H](O)[C@@H]2[C@@H]3C(=O)N(Cc4ccccc4)C(=O)[C@H]3CC[C@@H]12,-4%[10 µM],x,x,x,6%[10 µM],x
COc1ccccc1N(CCN1C(=O)c2cccc3cccc(c23)C1=O)C(=O)c1ccncc1,-20%[10 µM],x,x,9%,1%,5%
O=C1[C@H]2[C@H]3[C@H](O)[C@H](O)C/C(=N/OC[C@@H](O)COCc4ccco4)[C@H]3CC[C@@H]2C(=O)N1C[C@@H]1CCCO1,2%[10 µM],x,x,x,-5%[10 µM],x
Cc1ccc(Cl)cc1NC(=S)N(Cc1cccs1)C1CCCC1,u,-9%,0%,0%,18µM*,1%
CCc1ccc(C2=NN(C(=O)OC)C(O)(C(F)(F)F)C2)cc1 (stereo not given),u,-2%,-46%,u,11µM*,0%
CC1=CC(C)(C)N(C(=O)CN2C(=O)c3ccccc3C2=O)c2ccc(C)cc21,20µM*,-12%,0%,-5%,u,7%
CCc1c(C)nc2cc(-c3ccccc3)[nH]n2c1=O,-11%,-17%,-11%,-2%,10%,0%
N#CCOC(=O)C1CCN(S(=O)(=O)c2ccc3c(c2)OCCO3)CC1,x,0%,10%,-14%,x,0%
C=CCn1cc(C(=O)OC)c(=O)c2cc(S(=O)(=O)N3CCC(C)CC3)ccc21,-4%,2%,x,u,11µM*,-11%
CCCC[C@H]1CCCO[C@@](C(=O)NCc2cc(C)n(C)n2)(C(F)(F)F)C1,-9%,x,x,x,-7%,x
S=C(NCCc1ccccn1)Nc1ccc(Cl)c(Cl)c1,7.1µM*,-12%,1%,3%,5.6µM*,15%
COc1ccc(OC)c(/C=C2\SC(N3CCCC(C)C3)=NC2=O)c1 (stereo not given),8%,7%,-5%,-8%,15%,13µM*
O=C(N/N=C/c1ccccc1[N+](=O)[O-])c1ccc2c(c1)OCCO2,7.1µM*,-28%,-13%,-1%,3.5µM*,-1%
NC(=S)N/N=C/c1ccc(-c2ccc(SC(F)F)cc2)o1,1.1µM*,-58%,-13%,u,0.5µM*,17%
Cc1nc2ccc(S(=O)(=O)Nc3cccc(-c4nc5cccnc5s4)c3C)cc2s1,u,12%,-7%,-16%,-22%,18µM*
